This is a sample that favours compounds with a hit; in the whole collection about 9% have one here.
HTT aggregate – inhibitors of mutant huntingtin aggregate formation in PC12 cells; Potency, µM (titrated, usually from 46.1 µM), for inactives: at the highest dose activity change, negative = inhibition, most hits filed as inhibitors; PC12 HttQ103-GFP aggregates, Acumen cytometry, 40 h; 220,000 compounds, 1.1% hits; AID 1688; note: % is set by controls: 0 for no effect and ±100 for the full control effect; nearly all actives have a fitted effect of over 60% in size
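Steps: seed 1500 PC12 HTTQ103-GFP cells/well; add tebufenozide, 100 nM final; add compound titration; add ATPLite reagent; quantify GFP aggregates by laser scanning cytometry.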
ALDH1A1 inh – ALDH1A1 (human) enzyme inhibition. P00352. Purified ALDH1A1, NADH fluorescence, propionaldehyde substrate. 220,000 compounds, 7.3% hits. Potency, µM (series often up to 75.3 µM), inactives show at the highest dose activity, negative = inhibition, most hits filed as inhibitors; active = well fitted inhibition curve with a large enough effect, not every such curve was filed as active; inconclusive = small, poorly fitted or top-dose-only effect, or another doubt; inactive = no such curve, though single readings can be large or run the other way;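 note: plate controls were no enzyme wells and a reference inhibitor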
Target sequence (P00352 whole entry, looked up): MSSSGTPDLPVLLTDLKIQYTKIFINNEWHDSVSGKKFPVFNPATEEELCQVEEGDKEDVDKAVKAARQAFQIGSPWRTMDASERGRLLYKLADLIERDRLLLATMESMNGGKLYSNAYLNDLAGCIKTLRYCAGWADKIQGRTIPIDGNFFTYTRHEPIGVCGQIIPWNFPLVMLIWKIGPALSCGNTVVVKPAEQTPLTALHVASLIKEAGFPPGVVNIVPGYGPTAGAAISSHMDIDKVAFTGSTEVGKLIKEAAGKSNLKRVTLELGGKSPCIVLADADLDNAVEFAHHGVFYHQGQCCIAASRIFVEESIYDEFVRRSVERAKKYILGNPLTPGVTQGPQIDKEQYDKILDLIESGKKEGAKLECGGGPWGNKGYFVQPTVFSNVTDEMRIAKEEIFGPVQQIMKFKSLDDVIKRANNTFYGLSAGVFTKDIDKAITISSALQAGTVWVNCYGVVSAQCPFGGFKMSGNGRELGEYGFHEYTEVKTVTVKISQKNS
LMNA splice mod – modulators of lamin A splicing. 200,000 compounds, 0.01% hits. Potency, µM (titrated, usually from 46.1 µM), for the others: at the top dose ratio change, negative = inhibition, hits mostly inhibitors. HeLa LMNA splicing GFP/RFP minigene ratio, 48 h; active = well fitted inhibition curve with a large enough effect in the signal ratio, with a control signal flat, not every such curve was filed as active; inconclusive = small, poorly fitted or top-dose-only effect, or effect the other way, or a change in a side signal; the % refers to the signal ratio; note: % is set by controls: 0 for no effect and ±100 for the full control effect
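S3 HeLa stable clones carrying a lamin A-EGFP splicing minigene plus DsRed2 were seeded at 600 cells/well in Opti-MEM with 2% FBS, pin-dosed and incubated 48 h at 37°C. Acumen cytometry (488 nm) gave the GFP/RFP total-intensity ratio.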
HTT cytoprotect – cytoprotection in Huntington HTT-Q103 PC12 cell model; AID 1471; PC12 HTT-Q103 induced, cytoprotection, ATP luminescence, 40 h; Potency, µM (titrated, usually from 56.4 µM), inactives show cytoprotection (ATP increase), usual class: activators; 230,000 compounds, 0.14% hits; note: % of control where 0% means no effect; nearly all actives have a fitted effect of over 45% in size
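Stable PC12 Q103-GFP cells in serum-supplemented, phenol red-free DMEM; induction by tebufenozide at 100 nM final; compound dose series; cell viability quantified luminescently from ATP.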
KinaseGlo FLuc – blocks Kinase-Glo luciferase, a counter-screen artifact. Q27757. Kinase-Glo luciferase, ATP luminescence, 8 min. Potency, µM (highest dose often 38.3 µM), for the others: top-dose activity change, negative = inhibition, hits mostly inhibitors. 200,000 compounds, 0.28% hits. AID 1379; note: % is set by controls: 0 for no effect and ±100 for the full control effect; nearly all actives have a fitted effect of over 60% in size
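Light output from Kinase-Glo luciferase with luciferin and 10 uM ATP in 50 mM imidazole pH 7.2, KCl, MgCl2, Tween 20, BSA; compound pin-delivered, 8-min ambient incubation, then luminescence read.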
HPGD block – blocks human HPGD enzyme activity. P15428. purified HPGD, NADH fluorescence kinetic, PGE2 substrate. Potency, µM, inactives show at the highest dose activity change, negative = inhibition, hits mostly inhibitors. 150,000 compounds, 4.3% hits; active = well fitted inhibition curve with a large enough effect, not every such curve was filed as active; inconclusive = small, poorly fitted or top-dose-only effect, or another doubt; inactive = no such curve, though single readings can be large or run the other way; note: % is set by controls: 0 for no effect and ±100 for the full control effect
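NADH formation kinetics: reaction with 30 uM PGE2 and 1 mM NAD+ (final), 20 nM enzyme, Tris-HCl pH 8 with Tween 20, after 15 min compound preincubation at room temperature. Fluorescence change, last versus first of five reads.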
Active calls of the source: *; ? = inconclusive; · = not tested or not shown; [ ] = dose if it differs, or a comment. Unless noted, calls come from the whole dose curve; as a rule, active = well fitted curve in the direction sought with a large enough effect; inconclusive = small, poorly fitted or top-dose-only effect, or another doubt; inactive = no such curve, though single readings can be large; an effect the other way counts as inactive or inconclusive. Potency is the fitted concentration of half-maximal effect.

SMILES	HTT aggregate	ALDH1A1 inh	LMNA splice mod	HTT cytoprotect	KinaseGlo FLuc	HPGD block
CSc1ccccc1C(=O)Nc1ccc2c(c1)OCO2	-26.2%	1.2%	·	2.8%	-8.6%	·
CCOc1ccccc1OCCOCCOc1c(Cl)cccc1Cl	8.9%	-9.4%	-8.7%	-3.5%[10 µM]	-1.5%	-12.4%
CC(C)c1nc(N2CCN(C(=O)c3ccccc3)CC2)c(C#N)c2c1COC(C)(C)C2	14.1µM*	?	-2.2%	-13.3%	3.3%	?
NC(=S)NNC(=S)Nc1ccccc1	·	22.4µM*	?	·	-5.5%	·
CC1=Nc2ccccc2N=C(NC(=O)CSc2nnnn2-c2ccccc2)C1c1ccccc1 (configuration not stated)	-2.4%	4.47µM*	?	10.2%	0.9%	-14.3%
CN(C)c1ncc2nc(-c3cccs3)c(=O)n(C3CC3)c2n1	·	?	·	-16.9%	-0.6%	?
CCc1ccc(N/C(SCc2cccc(F)c2)=C(/C#N)C(=O)NCc2ccco2)cc1	?	-6.2%	15.3%[0.0737 µM]	-10.1%[0.074 µM]	-1.6%	-8.1%
CCC(C(=O)N1CCc2cc(OC)c(OC)cc2C1)c1ccccc1 (configuration not stated)	13.3%	?	-7.1%	3.3%[10 µM]	-2.2%	-18.7%
CC(=O)Nc1ccc(C(=O)CSc2nc3ccccc3n2CC(=O)N2CCCC2)cc1	?	25.1µM*	-4.4%	-6.9%	12.2%	?
COc1cccc(C(=O)/C=C/c2ccc(N3CCCCC3)c([N+](=O)[O-])c2)c1	0.8%	14.1µM*	?	-13.3%[10 µM]	-4.2%	-5.7%
Clc1ccc(-c2csc(Nc3ccccc3)[n+]2Cc2ccco2)c(Cl)c1	?	17.8µM*	?	-17.7%	-2.5%	·
O=C(c1cnn2c(C(F)F)cc(-c3ccccc3)nc12)N1CCCc2ccccc21	1.4%	20µM*	13.8%	-4.9%[10 µM]	-2.9%	2.8%
O=c1c2ccccc2nnn1Cc1nnc(-c2ccccc2Br)o1	-14.6%	?	-2.0%	-23.6%[10 µM]	-0.7%	28.2µM*
CCOC(=O)c1ccc2c(c1)nc(SCC(=O)c1ccco1)n2CC	11.6%	?	14.5%	-7.9%	-5.7%	-28.5%
CCOC(=O)N1CCc2c(sc3nc(SC(C)C)n(N)c(=O)c23)C1	?	4.47µM*	?	37.0%[10 µM]	·	·
COc1ccc(OCCCC(=O)Nc2nc(-c3ccccn3)cs2)cc1	5.9%	31.6µM*	-11.0%[46 µM]	-3.8%	-0.5%	·
COC(=O)CCC(=O)OC1(C)C(=O)C=C2C=C(C3CC3)N(CCCOC(C)C)C=C2C1=O (configuration not stated)	-4.8%[9.22 µM]	5.8%[13.5 µM]	-12.9%[9.22 µM]	-12.9%[10 µM]	-4.9%[7.66 µM]	-5.9%
COC(=O)c1scc(C)c1N1C(=O)c2ccccc2C1=O	19.9%[9.22 µM]	-1.6%	16.7%[46 µM]	5.9%[10 µM]	·	·
O=C(c1ccccc1)c1ccc2nc(-c3ccc(NC(=O)c4ccccc4Br)cc3)[nH]c2c1	-1.4%	?	8.1%	-12.3%	-2.0%	-3.7%
O=C1N/C(=C\c2ccc(O)cc2)C(=O)c2ccccc21	-8.1%	?	?	-1.1%	12.6µM*	?
COC(=O)C1=C(C)C(c2ccc(OC)cc2)NC(=S)N1 (configuration not stated)	21.7%	8.91µM*	6.2%	14.0%	-3.0%	-12.4%
C=C[C@@H](C1=CC(=O)C(OC)=C(OC)C1=O)c1ccccc1	·	-10.1%	·	?	3.0%	20µM*
O=C(NCc1ccccc1)c1nc[nH]c1C(=O)NCc1ccccc1	-2.3%[9.22 µM]	2.51µM*	1.7%[46 µM]	0.1%[10 µM]	-0.5%	·
CCOc1ccc(C(=O)NCCC2=CCCCC2)cc1OCC	5.5%	25.1µM*	-5.0%[46 µM]	-27.8%	2.4%	·
C=CCNC(=O)c1ccc2c(=O)n(CCCN3CCCC3=O)c(=S)[nH]c2c1	-15.3%	3.16µM*	·	-27.4%	-0.6%	·
COc1cc(C2C(C(=O)c3ccco3)=C(O)C(=O)N2CCc2ccccc2)ccc1O (configuration not stated)	-9.4%	6.4%	-7.3%	9.0%[10 µM]	-2.2%	-12.3%

Compound activity: PubChem, National Center for Advancing Translational Sciences (NCATS)
